Nile Red retention ratio vs DMSO data for 74 compounds are collected here from PubChem BioAssay AID588520 (NMMLSC, 2011).

The campaign covered roughly 1,700 compounds. About 65 (4%) were called active. The list is a sample of the results. Unmarked numbers belong to inactive results. Rule as the data show it: active = Nile Red retention ratio vs DMSO above about 190%; inactive = the rest.

The test system of the assay is Candida albicans drug resistance protein 2 (Cdr2) efflux pump, expressed in S. cerevisiae. Nature of the assay: Cdr2 pump blockade via Nile Red retention – S. cerevisiae AD/CaCDR2, flow cytometry, cherry pick 1, singleplex, confirmation (AID 588520).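 Also: higher ratio means more blocking of Cdr2 efflux of the dye.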 The note with it: at 10 µM, active compounds read high.
For `Cc1ccc(/C=C(\C#N)C(=O)Nc2cccc3ncccc23)o1`, the Nile Red retention ratio vs DMSO is 93%.
Next, `COc1ccc(C(=O)NC(=S)Nc2ccc(N3CCCC3)cc2)cc1OC`: 95.1%; `CC(/C=N/NC(=O)c1cc(-c2ccc3ccccc3c2)n[nH]1)=C\c1ccco1`: 95.4%; `CCOc1ccc(/C=C2\SC(=S)N(NC(=O)c3ccncc3)C2=O)cc1OC`: 105%.
On to `COc1ccccc1NC(=O)C1CCCN1S(=O)(=O)c1ccc(Cl)cc1` (centres undefined), for which the Nile Red retention ratio vs DMSO is 99.7%.
Turning to `COc1ccc(-c2sc3ccccc3c2-c2ccc(OCCN3CCOCC3)cc2)cc1`, the Nile Red retention ratio vs DMSO is 101%.
Consider `CCOC(=O)c1c(NC(=S)NC(=O)c2ccco2)sc2c1CCCC2`, for which the Nile Red retention ratio vs DMSO is 95.4%.
Consider `COc1ccccc1CSc1ncc(-c2ccc([N+](=O)[O-])cc2)[nH]1`, for which the Nile Red retention ratio vs DMSO is 87.5%.
In the case of `Cc1ccc2c(c1)NC(=O)[C@@]1(C)[C@@H](c3ccccc3)[C@H]3COc4ccc(Cl)cc4[C@@H]3N1C2=O`, the Nile Red retention ratio vs DMSO is 102%.
With `COc1ccc2[nH]c3c(C)c4cc[n+](C)cc4c(C)c3c2c1`, the Nile Red retention ratio vs DMSO was 97.2%.
With `COc1ccc(C(=O)C2CCCN(Cc3cccn3-c3ccccn3)C2)c(C)c1` (centres undefined), the Nile Red retention ratio vs DMSO is 98.5%.
With `CCOc1ccc2nc(Cl)c(C3CC(c4ccccc4)=NN3C(=O)c3cccs3)cc2c1` (centres undefined), the Nile Red retention ratio vs DMSO was 131%.
On to `COc1ccc(NC(=S)N2CCc3cc(OC)c(OC)cc3C2)cc1`, for which the Nile Red retention ratio vs DMSO is 99.3%.
For the compound `CCOc1ccccc1/C=c1\sc2nc(-c3ccco3)nn2c1=O`, the Nile Red retention ratio vs DMSO was 116%.
Next, `Cc1csc(NC(=O)c2ccc(-c3ccc(Cl)cc3Cl)o2)n1`: 104%; `O=C(CN1C(=O)C2C3CCC(C3)C2C1=O)Oc1ccc2ccccc2c1` (centres undefined): 105%.
The same measure for `CCOc1ccc(C2/C(=C(/O)c3ccc4c(c3)CC(C)O4)C(=O)C(=O)N2CCCn2ccnc2)cc1` (centres undefined): 94.1%.
With `O=C(NCc1ccccc1)C(=O)NCC1OCCN1S(=O)(=O)c1ccc(Br)cc1` (centres undefined), the Nile Red retention ratio vs DMSO was 84.8%.
Regarding `COc1ccc(C(=O)NC2CCCc3c2cnn3-c2cccc(C)c2C)c(OC)n1` (centres undefined), the Nile Red retention ratio vs DMSO is 93.2%.
For the compound `CSCCC(NC(=O)COc1ccccc1)C(=O)OCCOc1ccc(Br)cc1` (centres undefined), the Nile Red retention ratio vs DMSO is 91.4%.
As to `Cc1ccc(Cn2nnc3c(=O)[nH]c(C4CCN(S(=O)(=O)/C=C/c5ccccc5)CC4)nc32)cc1`, the Nile Red retention ratio vs DMSO is 93%.
For `CN=C(c1ccccc1)c1c(C)cccc1C`, the Nile Red retention ratio vs DMSO was 107%.
On to `O=C(Cn1c(COc2ccccc2)nc2ccccc21)Nc1cc(Cl)c(Cl)cc1Cl`, for which the Nile Red retention ratio vs DMSO was 110%.
As for `CN(C)S(=O)(=O)c1cc(C(=O)Nc2ccn(C)n2)c(Cl)cc1Cl`, the Nile Red retention ratio vs DMSO is 99.3%.
As to `COc1ccc(C(=O)NC2CC(C)(C)Cc3c2cnn3-c2ccccc2)c(OC)c1` (centres undefined), the Nile Red retention ratio vs DMSO is 100%.
As for `COc1ccc(/C=C(\C#N)c2c[nH]c3ccccc23)cc1`, the Nile Red retention ratio vs DMSO was 98.5%.
On to `CC(/C=C/c1ccccc1)=N\NC(=O)C1CC1(C)c1ccccc1` (centres undefined), for which the Nile Red retention ratio vs DMSO is 94%.
On to `O=C(CSc1nnc(-c2cccnc2)n1Cc1ccco1)c1ccc(Cl)c(Cl)c1`, for which the Nile Red retention ratio vs DMSO is 107%.
Next, `CCCc1nc(N2CCN(C)CC2)c2sc(=S)n(-c3ccccc3)c2n1`: 99.6%; `O=C(Nc1ccc(NC(=O)c2cccs2)cc1)c1ccc2ccccc2c1`: 108%; `Cc1oc2cc3oc(=O)ccc3cc2c1C`: 107%.
Take `CCNc1c(NS(=O)(=O)c2ccc(C3CCCCC3)cc2)c(=O)oc2ccccc12`: the Nile Red retention ratio vs DMSO was 98.7%.
Turning to `Cc1ccc(Cn2c(C)nc3c(c2=O)c2nc4ccccc4nc2n3Cc2ccco2)cc1`, the Nile Red retention ratio vs DMSO is 104%.
As for `O=S(=O)(c1ccccc1)N1CCc2ccccc21`, the Nile Red retention ratio vs DMSO was 83.1%.
Take `CCCCCC(=O)Nc1ccc(C(=O)N/N=C/c2ccc([N+](=O)[O-])cc2)cc1`: the Nile Red retention ratio vs DMSO was 105%.
`CC1CCc2c(sc(NC(=O)c3ccc(Cn4cc(Br)cn4)o3)c2C(N)=O)C1` (centres undefined): the Nile Red retention ratio vs DMSO was 108%.
In the case of `Cc1ccc(N=C2NC(=O)/C(=C/C=C/c3ccco3)S2)cc1C`, the Nile Red retention ratio vs DMSO was 114%.
Next, `O=C(CNC(=O)c1ccc(-c2ccccc2)cc1)OCc1ccc(Cl)cc1`: 120%; `NNC(=O)COc1ccc(C2SCCS2)cc1`: 98.5%; `CCCCOc1ccc(C(=O)NCC(=O)OCC(=O)c2c(N)n(C)c(=O)n(C)c2=O)cc1`: 103%.
The same measure for `CSCCC(NS(=O)(=O)c1ccc(C)cc1)C(=O)N1CCCC1` (centres undefined): 89.3%; for `O=C(CCCCCn1c(=O)[nH]c2ccccc2c1=O)NCCc1c[nH]c2ccccc12`: 96.3%; for `Cc1c(CCOC(=O)CC23CC4CC(CC(C)(C4)C2)C3)sc[n+]1Cc1ccc([N+](=O)[O-])cc1`: 821% (active).
Regarding `CC[n+]1cc(C)ccc1/C=C/c1ccc(N(C)C)cc1`, the Nile Red retention ratio vs DMSO is 118%.
Consider `COc1ccc(S(=O)(=O)N2CCOC2CNC(=O)C(=O)NCc2ccc(F)cc2)cc1` (centres undefined), for which the Nile Red retention ratio vs DMSO was 114%.
`O=C1NC(=O)C2C1C(c1ccc([N+](=O)[O-])cc1)=NN2Cc1ccccc1` (centres undefined): the Nile Red retention ratio vs DMSO was 112%.
`CN1CCN(S(=O)(=O)c2ccc(NC(=S)NC(=O)C3CC3)cc2)CC1`: the Nile Red retention ratio vs DMSO is 103%.
Next, `O=C(OCc1ccc(-c2ccccc2)cc1)c1cccc(O)c1`: 108%; `CC(C)C(=O)N1CCC2(CC1)Oc1ccc(F)cc1C(=O)C21CC(c2ccccc2)=NO1` (centres undefined): 102%.
Regarding `Cc1cc(C)cc(NC(=O)C(OC(=O)c2ccc(O)cc2)c2ccccc2)c1` (centres undefined), the Nile Red retention ratio vs DMSO is 101%.
On to `Cc1cc(C(=O)Nc2ccc(C)c(S(=O)(=O)N3CCOCC3)c2)c2ccccc2n1`, for which the Nile Red retention ratio vs DMSO was 83.1%.
In the case of `CCCCCCCCCCCCCCCC(=O)OC/C=C(C)/C=C/C=C(C)/C=C/C1=C(C)CCCC1(C)C`, the Nile Red retention ratio vs DMSO is 123%.
In the case of `Cc1nc2c(C(=O)NCc3ccc4c(c3)OCO4)c[nH]n2c(=O)c1Cc1ccccc1F`, the Nile Red retention ratio vs DMSO is 108%.
As to `O=C(Cc1ccc(Br)cc1)N1CCN(c2ccccn2)CC1`, the Nile Red retention ratio vs DMSO is 85.2%.
On to `CCCCN1C(=O)/C(=C/C=C2/C=Cc3ccccc3N2CC)SC1=S`, for which the Nile Red retention ratio vs DMSO is 108%.
Next, `C/C(N)=C(/C#N)C(=O)COC(=O)c1cc(-c2cccc(Br)c2)nc2ccccc12`: 110%.
In the case of `CCc1ccc(NC(=O)Cn2ncn3c(cc4ccccc43)c2=O)cc1`, the Nile Red retention ratio vs DMSO was 101%.
For the compound `O=C(/C=C/c1c(Cl)cccc1Cl)NCc1ccccc1`, the Nile Red retention ratio vs DMSO was 102%.
The same measure for `Cc1nn(C)cc1C(=O)Nc1ccccc1Br`: 104%; for `COc1cccc(NC(=O)CN(C)C(=O)/C=C/c2cc(OC)ccc2OC)c1`: 97.5%.
For the compound `COc1ccccc1/C=C/C=N/n1c(-c2ccc(Cl)cc2Cl)n[nH]c1=S`, the Nile Red retention ratio vs DMSO is 119%.
As to `C[n+]1ccc(/C=C/c2c[nH]c3ccccc23)cc1`, the Nile Red retention ratio vs DMSO is 140%.
`CCOC(=O)CNC(=O)CSc1nnnn1-c1cc(C)ccc1C`: the Nile Red retention ratio vs DMSO is 102%.
The same measure for `C=CCC[C@@H](Cc1ccc(F)cc1)C(=O)OC[C@H](Cc1c[nH]c2ccccc12)NC(=O)[C@@H](CC=C)CC(=O)N(CCO)Cc1ccccc1`: 123%.
Consider `CCCc1nnc(SCC(=O)Nc2ccc(C(=O)OCC)cc2)o1`, for which the Nile Red retention ratio vs DMSO was 133%.
With `CCNC(=O)c1c(O)c2cccc3c2n(c1=O)CC3`, the Nile Red retention ratio vs DMSO is 107%.
Consider `O=C(Cc1ccccc1)NCC1OCCc2ccccc21` (centres undefined), for which the Nile Red retention ratio vs DMSO is 117%.
Consider `Cc1nn(C)cc1N1C(=O)c2cccc3c(N)ccc(c23)C1=O`, for which the Nile Red retention ratio vs DMSO was 106%.
Turning to `CC12CCC(C(=O)N(c3cccc(Cl)c3)C1=O)C2(C)C` (centres undefined), the Nile Red retention ratio vs DMSO was 110%.
Turning to `Cc1cccc(NC(=O)COc2ccccc2C)n1`, the Nile Red retention ratio vs DMSO is 95.6%.
The same measure for `CCn1c(/C=C/c2ccc([N+](=O)[O-])o2)nc2ccccc2c1=O`: 212% (active); for `Cc1ccc2[nH]c3c(=O)n(CC(=O)NCCc4ccc(Cl)cc4)ncc3c2c1`: 137%; for `Cc1cc(/C=N/NC(=O)CC2(C)OCCO2)c(C)n1-c1ccc(Cl)c(Cl)c1`: 101%.
As to `Cc1ccc(OCc2cc(C(=O)N(C)CCc3ccccc3)no2)cc1C`, the Nile Red retention ratio vs DMSO is 97.7%.
